Source: PubChem
A selection: hits, their analogues and other compounds. The true share with any hit is near 2.6%.
ABHD5-PLIN5 inh: inhibitors of human ABHD5-perilipin-5 interaction | AID 602281 | 0.78% of 360,000 active | inhibition, % at 4 µM | Q00G26+Q8WTS1 | Split G. princeps luciferase complementation, luminescence, 4 h;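 active = inhibition above the mean inhibition across every tested compound plus 3 SD, cut at about 22% in these data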;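 note: 0% = DMSO only wells and the 100% control is not disclosed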
Target sequence (Q00G26 whole entry, looked up): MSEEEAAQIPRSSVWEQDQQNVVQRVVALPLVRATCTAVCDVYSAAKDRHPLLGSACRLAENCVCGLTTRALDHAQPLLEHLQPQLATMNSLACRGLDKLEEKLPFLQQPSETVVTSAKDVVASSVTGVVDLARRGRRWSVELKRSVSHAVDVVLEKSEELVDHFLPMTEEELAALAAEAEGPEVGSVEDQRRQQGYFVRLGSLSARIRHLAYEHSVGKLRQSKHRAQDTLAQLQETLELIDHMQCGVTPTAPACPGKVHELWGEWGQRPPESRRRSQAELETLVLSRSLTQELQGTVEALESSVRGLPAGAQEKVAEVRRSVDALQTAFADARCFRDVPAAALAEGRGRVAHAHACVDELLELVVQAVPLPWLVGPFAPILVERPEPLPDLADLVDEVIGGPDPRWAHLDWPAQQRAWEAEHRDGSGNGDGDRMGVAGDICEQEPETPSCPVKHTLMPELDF
Target sequence (Q8WTS1 whole entry, looked up): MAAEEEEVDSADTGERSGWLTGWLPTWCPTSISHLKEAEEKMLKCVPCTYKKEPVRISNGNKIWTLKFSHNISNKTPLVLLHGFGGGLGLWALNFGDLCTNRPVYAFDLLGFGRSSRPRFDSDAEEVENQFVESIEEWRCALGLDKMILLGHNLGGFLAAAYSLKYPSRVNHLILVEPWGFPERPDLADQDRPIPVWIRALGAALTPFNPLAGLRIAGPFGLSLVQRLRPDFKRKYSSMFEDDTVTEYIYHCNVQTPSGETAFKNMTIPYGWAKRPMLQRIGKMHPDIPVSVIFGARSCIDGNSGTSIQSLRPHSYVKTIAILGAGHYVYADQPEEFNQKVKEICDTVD
M18AAP inhibitor: blocks P. falciparum M18 aspartyl aminopeptidase. AID 1822. recombinant PfM18AAP, H-Glu-NHMec fluorogenic cleavage. inhibition, % at 7.35 µM. 1.2% of 290,000 active;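 active = inhibition above the campaign mean inhibition over all tested compounds plus 3 SD, cut at about 28% in these data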;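 note: 0% = plate median of test compound wells and 100% = 2 mM ZnCl2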
Platelet DG rel: modulates dense granule release in human platelets; human platelet-rich plasma, SFLLRN dense granule ATP release, luminescence; inhibition, %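 (compounds screened at 7.5 µM in platelet-rich plasma)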; 0.22% of 300,000 active; AID 1663;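 active = mean replicate score, as percent of positive control, at or above 50; inconclusive = mean below 50 but at least one replicate at or above 50; inactive = mean and every replicate below 50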
Rce1 inh: inhibitors of yeast Ras-converting enzyme; 0.27% of 290,000 active; calls only; Q03530; yeast membranes, quenched prenylated peptide cleavage fluorescence;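 active = fall in fluorescence gain of 50% or more versus controls, with final raw signal at or below 3038400; inconclusive = same 50% fall but final raw signal above 3038400; inactive = fall in fluorescence gain under 50%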;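 note: plate controls were neutral control wells for no effect and wells lacking membranes for full effect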
Exocytosis inh: lytic granule exocytosis inhibition. TALL-104 LAMP-1 surface exposure, flow cytometry; cells stimulated with thapsigargin and PMA. inhibition, % at 10 µM. 0.66% of 360,000 active;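 active = inhibition above about 55%, limit read from the data; inconclusive = no clear call, values can overlap the other calls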
* = called active by the depositor; i = inactive; ? = inconclusive; . = not tested or not shown; + = active, no number.

SMILES	ABHD5-PLIN5 inh	M18AAP inhibitor	Platelet DG rel	Rce1 inh	Exocytosis inh
COc1ccc(CNC(=O)CCCC2=NS(=O)(=O)c3ccccc3N2)cc1	2.5	-4.7	-3.5	i	0.0
C=CCN(C(C)=O)C1CC(=O)N(c2ccc(OCCC)cc2)C1=O (configuration not stated)	-2.6	-6.0	5.1	i	-0.5
O=[N+]([O-])c1ccc(S(=O)(=O)CC(CN2CCCCC2)N2CCCCC2)cc1 (configuration not stated)	3.1	-9.4	19.5	i	64.1*
O=C(CCCCN1CCCCC1)c1ccccc1	-3.3	.	16.5	i	7.5
Cc1cc(Cl)c2oc(C(=O)N3CCN(C(=O)c4ccco4)CC3)c(C)c2c1	5.5	-5.3	19.7	+	-1.2
O=C(NCCCNC(=O)c1cnccn1)c1ccc(Br)cc1	3.4	-1.4	0.9	i	10.5
COc1ccc(C(=O)Nc2ccccc2C(=O)N/N=C/c2ccco2)cc1	1.1	-0.5	78.5*	i	-4.6
O=C(O)c1cccnc1SCc1cn2cc(Br)ccc2n1	2.2	1.5	7.6	i	10.7
CCc1ccc(-c2nc(NC(=O)c3ccc(OCC(=O)Nc4ccc(F)cc4)c(OC)c3)sc2C)cc1	4.2	5.0	18.5	i	7.6
O=C(CCCn1c(=O)[nH]c2ccc(Br)cc2c1=O)NCc1ccc(Cl)cc1	-0.8	-2.4	-1.9	+	-4.0
Cc1cc(C)n2cc(CSc3ncccc3C(=O)O)nc2n1	-2.2	6.4	-2.0	+	12.2
CCN=c1scc(C)n1/N=C/c1cc(Br)c(O)c(Br)c1	3.2	30.4*	2.8	i	0.6
COc1ccc(CCNC(=O)c2cc(S(=O)(=O)N3CCOCC3)cn2C)cc1OC	10.7	-2.8	50.8*	i	-0.7
COc1cc(/C=C/C(=O)OCC(=O)c2ccc(OC(F)F)cc2)ccc1O	-3.1	.	.	.	67.1*
OCCn1c(-c2ccc(F)cc2)csc1=Nc1ccccc1	-8.2	40.5*	13.0	i	-0.4
CC1=C(C(=O)Nc2ccccc2)C(c2ccccc2)N2C(=O)CSC2=N1 (configuration not stated)	-17.8	9.2	-9.9	i	1.7
CC(=C/c1ccccc1)/C=N/n1c(C)n[nH]c1=S	-1.2	9.7	2.2	i	1.9
Cc1cc(N/N=C/c2ccccc2O)c2ccccc2n1	1.1	-3.3	-13.5	i	75.8*
Cc1nc(-c2ccncc2)nc(NCCNc2ccc(C(F)(F)F)cn2)c1Cl	0.0	-13.6	-1.5	i	6.1
CCCn1c(-c2cc(OC)c(OC)c(OC)c2)nc2nc3ccccc3nc21	-2.3	6.7	2.1	i	-1.3
Cc1c(Cl)cccc1NC(=O)C(=O)NNS(=O)(=O)c1ccc(F)cc1	-9.3	-3.1	4.7	i	0.4
O=C(c1ccc(Br)s1)N1CCN(C/C=C/c2ccccc2)CC1	-1.0	1.6	-3.9	i	-4.5
Clc1ccccc1CSc1snnc1-c1ccccc1	-0.3	-0.4	-1.5	i	-0.7
CCCN(C(=O)C1CCN(S(=O)(=O)c2ccc(OC)c(OC)c2)CC1)C1CCS(=O)(=O)C1 (configuration not stated)	-5.9	.	2.1	i	-5.6
CCN(CC)S(=O)(=O)c1ccc(N/N=C/c2ccc(O)cc2O)nc1	-0.7	36.5*	4.7	i	5.2
SMILES	ABHD5-PLIN5 inh	M18AAP inhibitor	Platelet DG rel	Rce1 inh	Exocytosis inh
CC1CCC(C(C)C)C(OC(=O)C[n+]2cc(-c3ccc(Cl)cc3)n3c2CCC3)C1 (configuration not stated)	12.3	-6.0	1.1	i	64.2*
Cc1ccc(C)c(NC(=O)c2cc(S(=O)(=O)N3CCOCC3)cn2C)c1	-1.2	-5.2	110.9*	i	0.1
O=C(CCN1CCN(c2ccccc2)CC1)Nc1ccc(Cl)cc1	5.2	7.0	-4.6	i	1.6
CCc1nnc(NC(=O)c2ccc(NS(=O)(=O)c3ccccc3)cc2)s1	-1.1	-2.3	-3.5	+	-4.2
Clc1ccc2c(N/N=C/c3cccc(Br)c3)ccnc2c1	5.3	1.6	-9.7	i	73.9*
CCOC(=O)C1C(c2ccc(O)c(O)c2)NC(=S)NC1(O)C(F)(F)F (configuration not stated)	-6.8	64.8*	-1.4	i	0.5
CCOC(=O)c1c(NC(C)=O)sc2c(O)c(Br)cc(Br)c12	5.8	12.7	-14.6	i	7.3
CCOC(=O)NC1c2ccccc2Oc2ccccc21	-2.1	-11.7	-0.7	i	-1.7
COc1ccc(S(=O)(=O)N(C)CC(=O)Nc2ccccc2SC)cc1Cl	9.8	2.9	8.1	i	3.3
